From PubChem BioAssay (Tox21) come the findings set out here.

Values joined by “and” are separate entries in the source; they are usually repeats but may differ in a detail not shown here. Identical values can stand only once. Inconclusive results are not listed. Active and inactive are the calls of the source. Unless noted, calls come from the whole dose curve; as a rule, active = well fitted curve in the direction sought with a large enough effect in the repeat runs; inconclusive = weak or mixed curves; inactive = no such curve, though single readings can be large; an effect the other way counts as inactive or inconclusive.

Test [1] can be described thus: qHTS assay to identify small molecule HDAC inhibitors (AID 1259364).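 Note: wild-type HCT-116 cells with endogenous class I/II HDAC activity; top concentration of the series differs between compounds; nearly all actives have a fitted effect of over 45% in size.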 Put shortly: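 Read-out: luminescence of HDAC-Glo I/II reagent, 30 min RT, reflecting class I/II deacetylase activity in whole HCT-116 cells pre-exposed 2 h to DMSO-dissolved compounds.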
For orientation: Quantitative high-throughput screening tests each substance at several concentrations.

The nature of test [2]: qHTS assay to identify small molecule HDAC inhibitors - cell viability counter screen (AID 1259365). Note: series mostly up to about 92 µM; nearly all actives have a fitted effect of over 50% in size. Put shortly: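 Measured quantity is CellTiter-Glo luminescence from wild-type HCT-116 cells after compound incubation of 2hr at 37C, 5% CO2; reagent developed 30min at room temperature.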
The nature of test [3]: qHTS assay to identify small molecule agonists of the sonic hedgehog signaling (Shh) pathway - cell viability counter screen (AID 1259366). Note: nearly all actives have a fitted effect of over 50% in size. Note: potency is the fitted concentration of half-maximal effect. Put shortly: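 In quantitative high-throughput format, 3T3 Gli1-Luc cells were exposed to compounds for 24hr and multiplexed for viability using CellTiter-Fluor, incubated 1hr at 37C before the fluorescence read.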
A short description of test [4]: qHTS assay to identify small molecule agonists of the sonic hedgehog signaling (Shh) pathway (AID 1259368; calls by dose curve;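 note: NIH/3T3-derived 3T3Gli1-Luc cells carrying a stable Gli1-driven firefly luciferase reporter; series mostly up to about 92 µM; nearly all actives have a fitted effect of over 15% in size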). An outline of the steps: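 A Gli1 transcriptional response element controlled firefly luciferase in 3T3Gli1-Luc cells. Compounds and a positive control were added 4 hr after plating, and cells were incubated a further 24 hr at 37 C before luminescence detection.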

The nature of test [5]: qHTS assay to identify small molecule antagonists of the sonic hedgehog signaling (Shh) pathway (AID 1259369; calls by dose curve; note: nearly all actives have a fitted effect of over 45% in size). Put shortly:
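For antagonist detection, the reporter line received test compounds together with conditioned medium, incubated 24hr at 37 C, 5% CO2, then luminescence was recorded following 30min room-temperature luciferase reagent incubation.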

The target in test [6] is Estrogen receptor beta (Homo sapiens) (UniProt Q92731). Nature of the test: qHTS assay to identify small molecule agonists of the estrogen receptor beta (ER-beta) signaling pathway (AID 1259377; active = well fitted activation curve with a large enough effect in the signal ratio in the repeat runs, not every such curve was filed as active; the % refers to the signal ratio). Put shortly:
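Reporter cells (HEK293T, ER-beta-UAS-bla) receive compounds or DMSO after a 6 hr pre-incubation. They then incubate 16 hr at 37C/5% CO2, and fluorescence from LiveBLAzer B/G substrate is measured after 2 hours at room temperature.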

The nature of test [7]: qHTS assay to identify small molecule agonists of the androgen receptor (AR) signaling pathway in the presence of an antagonist - cell viability counter screen (AID 1259379). Note: nearly all actives have a fitted effect of over 25% in size. Note: potency is the fitted concentration of half-maximal effect. An outline of the steps: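 Seed MDA-kb2 at 3,000 cells/well; incubate 5 hr, 37C, 0% CO2. Add nilutamide to 3.0uM final, then pin compounds at 15 concentrations. Incubate 16 hr. Add CellTiter-Fluor at 15 hr, read fluorescence after 1 hr.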

The nature of test [8]: qHTS assay to identify small molecule agonists of the estrogen receptor beta (ER-beta) signaling pathway - cell viability counter screen (AID 1259380). Note: nearly all actives have a fitted effect of over 30% in size. An outline of the steps: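 CellTiter-Glo read, 30 min RT, same wells as bla assay; cells ER-beta-UAS-bla HEK293T; 16 hr compound, 37C; medium 2% charcoal-stripped FBS.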
The nature of test [9]: qHTS assay to identify small molecule antagonists of the estrogen receptor beta (ER-beta) signaling pathway - cell viability counter screen (AID 1259382). Note: series mostly up to about 92 µM; nearly all actives have a fitted effect of over 55% in size. Put shortly: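 In this multiplexed counter screen, cells were seeded at 2,000 per well in medium with 2% charcoal-stripped FBS and incubated 6 hr before compound and 1nM final E2 were added. Sixteen hours later, ATP-based luminescence reported viability.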

The target in test [10] is Estrogen receptor (Homo sapiens) (UniProt P03372). Nature of the test: qHTS assay to identify small molecule agonists of the estrogen receptor alpha (ER-alpha) signaling pathway in the presence of an antagonist (AID 1259383; calls by dose curve; note: top concentration of the series differs between compounds; nearly all actives have a fitted effect of over 15% in size). An outline of the steps:
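Stably transfected VM7Luc4E2 reporter cells, kept 5 days in charcoal-stripped serum, received ICI-182,780 at 10.0nM final before compound addition. Following 22hr incubation at 37C and 5% CO2, luciferase signal was read by luminescence.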

Test [11] is described as follows: qHTS assay to identify small molecule agonists or antagonists of the thyroid stimulating hormone receptor (TSHR) signaling pathway - wild type cell line counter screen (AID 1259384; calls by dose curve). An outline of the steps:
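Wild-type Hek293 cells, 800/well, 18 h at 37C, then compound with Ro20-1724 for 30 min RT. cAMP by HTRF (cAMP-d2/anti-cAMP cryptate), 1 h RT, fluorescence read. 15 concentrations, triplicates.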

In test [12] the target is Thyrotropin receptor (Homo sapiens) (UniProt P16473). Nature of the test: qHTS assay to identify small molecule antagonists of the thyroid stimulating hormone receptor (TSHR) signaling pathway (AID 1259385; calls by dose curve; note: nearly all actives have a fitted effect of over 20% in size). Put shortly: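 TSHR-HEK293 cells (800/well) plated 18 h, then compounds with Ro20-1724 and TSH at 1.5 ng/mL final, 30 min at room temperature. cAMP quantified by HTRF (cAMP-d2/anti-cAMP-cryptate, 1 h); 15 concentrations in triplicate.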

Test [13] can be described thus: qHTS assay to identify small molecule agonists of the estrogen receptor alpha (ER-alpha) signaling pathway in the presence of an antagonist - cell viability counter screen (AID 1259386).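 Note: cells exposed to compounds for 22 h at 37 °C before the viability read; nearly all actives have a fitted effect of over 30% in size.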 Note: potency is the fitted concentration of half-maximal effect. Put shortly: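 Viability counter screen using VM7Luc4E2 (full-length ER-alpha, four ERE-luciferase). The cells were treated with compounds alongside ICI-182,780 10.0nM for 22hr, and live-cell protease fluorescence was quantified with CellTiter-Fluor.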

Test [14] addresses Progesterone receptor (Homo sapiens) (UniProt P06401). Nature of the test: qHTS assay to identify small molecule agonists of the progesterone receptor (PR) signaling pathway (AID 1346784; calls by dose curve; note: nearly all actives have a fitted effect of over 30% in size). An outline of the steps:
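Reporter assay, GripTite PR-UAS-bla HEK 293T cells: 16 hr exposure to DMSO-dissolved compounds at 37C, 5% CO2, in steroid-depleted (2% charcoal-stripped FBS) medium; beta-lactamase measured by FRET fluorescence.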

A short description of test [15]: qHTS assay to identify small molecule antagonists of the sonic hedgehog signaling (Shh) pathway - cell viability counter screen (AID 1259367). Note: nearly all actives have a fitted effect of over 55% in size. Put shortly: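 Seed 3T3 Gli1-Luc cells at 2,000 per well; incubate 4 hr; add compound in DMSO, then conditioned medium; incubate at 37C with 5% CO2; add CellTiter-Fluor after 23 hr; read fluorescence 1 hr later.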
Test [16] has as its target Progesterone receptor (Homo sapiens) (UniProt P06401). Description: qHTS assay to identify small molecule antagonists of the progesterone receptor (PR) signaling pathway (AID 1346795; active = well fitted inhibition curve with a large enough effect in the signal ratio in the repeat runs, not every such curve was filed as active; the % refers to the signal ratio). Put shortly: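 Stimulus R5020 at 1 nM final; cells HEK293T PR-UAS-bla; medium with 2% charcoal-stripped FBS; compound exposure 16 hr at 37C, 5% CO2; detection by FRET beta-lactamase substrate, 2 hr, room temperature.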

The target of test [17] is Androgen receptor (Homo sapiens) (UniProt P10275). Nature of the test: qHTS assay to identify small molecule agonists of the androgen receptor (AR) signaling pathway in the presence of an antagonist (AID 1259381; calls by dose curve; note: nearly all actives have a fitted effect of over 15% in size). An outline of the steps:
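Test compounds at 15 concentrations were incubated for 16hr with MDA-kb2 reporter cells in presence of 3.0uM nilutamide (final). Signal: ONE-Glo luciferase luminescence.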

Test [18] concerns the target Estrogen receptor beta (Homo sapiens) (UniProt Q92731). Nature of the test: qHTS assay to identify small molecule antagonists of the estrogen receptor beta (ER-beta) signaling pathway (AID 1259378; active = well fitted inhibition curve with a large enough effect in the signal ratio in the repeat runs, not every such curve was filed as active; the % refers to the signal ratio). An outline of the steps:
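ER-beta-UAS-bla HEK293T cells in 2% charcoal-stripped FBS medium treated with compound plus 1nM final 17-beta-estradiol for 16 hr at 37C. Beta-lactamase reporter read by FRET substrate fluorescence after 2 hours at room temperature.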

Chain of Androgen receptor (Homo sapiens) (P10275 whole entry, looked up): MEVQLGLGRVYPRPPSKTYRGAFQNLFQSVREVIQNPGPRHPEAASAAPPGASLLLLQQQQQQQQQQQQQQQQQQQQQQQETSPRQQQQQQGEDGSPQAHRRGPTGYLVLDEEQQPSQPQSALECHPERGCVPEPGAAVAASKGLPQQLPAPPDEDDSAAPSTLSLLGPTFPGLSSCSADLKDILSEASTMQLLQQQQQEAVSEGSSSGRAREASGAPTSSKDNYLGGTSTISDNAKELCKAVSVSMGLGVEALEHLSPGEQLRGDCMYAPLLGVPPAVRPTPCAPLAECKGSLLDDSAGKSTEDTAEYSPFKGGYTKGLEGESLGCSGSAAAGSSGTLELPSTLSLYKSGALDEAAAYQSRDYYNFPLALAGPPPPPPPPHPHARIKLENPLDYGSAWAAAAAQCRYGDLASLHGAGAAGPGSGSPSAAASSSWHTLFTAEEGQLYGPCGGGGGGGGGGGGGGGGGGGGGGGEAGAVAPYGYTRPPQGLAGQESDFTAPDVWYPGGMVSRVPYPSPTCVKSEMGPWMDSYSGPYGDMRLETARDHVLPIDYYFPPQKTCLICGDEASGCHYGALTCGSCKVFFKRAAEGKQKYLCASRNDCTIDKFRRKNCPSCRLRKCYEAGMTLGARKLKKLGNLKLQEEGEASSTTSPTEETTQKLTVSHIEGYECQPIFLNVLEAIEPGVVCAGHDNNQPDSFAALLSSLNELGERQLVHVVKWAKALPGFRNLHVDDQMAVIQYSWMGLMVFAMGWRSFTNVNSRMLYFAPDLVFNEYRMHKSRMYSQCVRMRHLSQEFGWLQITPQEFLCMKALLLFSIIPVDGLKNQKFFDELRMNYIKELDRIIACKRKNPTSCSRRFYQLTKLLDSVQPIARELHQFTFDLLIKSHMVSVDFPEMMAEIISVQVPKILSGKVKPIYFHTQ
Chain of Progesterone receptor (Homo sapiens) (P06401 whole entry, looked up): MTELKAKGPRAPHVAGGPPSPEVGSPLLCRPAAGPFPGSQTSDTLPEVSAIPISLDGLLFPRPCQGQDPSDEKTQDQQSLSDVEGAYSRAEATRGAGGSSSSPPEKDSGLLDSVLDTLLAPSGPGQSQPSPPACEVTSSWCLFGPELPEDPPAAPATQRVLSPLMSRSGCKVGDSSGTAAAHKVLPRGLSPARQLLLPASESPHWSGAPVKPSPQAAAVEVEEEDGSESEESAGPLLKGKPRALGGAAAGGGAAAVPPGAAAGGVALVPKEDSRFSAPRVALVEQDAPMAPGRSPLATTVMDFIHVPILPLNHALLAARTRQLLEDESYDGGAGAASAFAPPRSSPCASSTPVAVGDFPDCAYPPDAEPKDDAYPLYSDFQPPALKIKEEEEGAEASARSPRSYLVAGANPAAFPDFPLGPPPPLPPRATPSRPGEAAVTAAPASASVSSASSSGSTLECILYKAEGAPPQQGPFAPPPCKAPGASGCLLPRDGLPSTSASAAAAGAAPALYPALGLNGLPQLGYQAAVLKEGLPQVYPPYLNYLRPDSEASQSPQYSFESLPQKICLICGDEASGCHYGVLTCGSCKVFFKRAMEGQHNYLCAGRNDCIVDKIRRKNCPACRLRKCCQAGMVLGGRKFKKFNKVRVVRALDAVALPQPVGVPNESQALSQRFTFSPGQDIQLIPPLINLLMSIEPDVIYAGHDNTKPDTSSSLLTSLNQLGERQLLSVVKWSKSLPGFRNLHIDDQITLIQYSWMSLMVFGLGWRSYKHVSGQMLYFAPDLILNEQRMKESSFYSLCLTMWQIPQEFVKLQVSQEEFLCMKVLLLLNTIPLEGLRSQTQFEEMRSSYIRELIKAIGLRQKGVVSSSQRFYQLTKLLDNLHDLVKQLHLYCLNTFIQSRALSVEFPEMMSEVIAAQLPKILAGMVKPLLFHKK
Chain of Estrogen receptor (Homo sapiens) (P03372 whole entry, looked up): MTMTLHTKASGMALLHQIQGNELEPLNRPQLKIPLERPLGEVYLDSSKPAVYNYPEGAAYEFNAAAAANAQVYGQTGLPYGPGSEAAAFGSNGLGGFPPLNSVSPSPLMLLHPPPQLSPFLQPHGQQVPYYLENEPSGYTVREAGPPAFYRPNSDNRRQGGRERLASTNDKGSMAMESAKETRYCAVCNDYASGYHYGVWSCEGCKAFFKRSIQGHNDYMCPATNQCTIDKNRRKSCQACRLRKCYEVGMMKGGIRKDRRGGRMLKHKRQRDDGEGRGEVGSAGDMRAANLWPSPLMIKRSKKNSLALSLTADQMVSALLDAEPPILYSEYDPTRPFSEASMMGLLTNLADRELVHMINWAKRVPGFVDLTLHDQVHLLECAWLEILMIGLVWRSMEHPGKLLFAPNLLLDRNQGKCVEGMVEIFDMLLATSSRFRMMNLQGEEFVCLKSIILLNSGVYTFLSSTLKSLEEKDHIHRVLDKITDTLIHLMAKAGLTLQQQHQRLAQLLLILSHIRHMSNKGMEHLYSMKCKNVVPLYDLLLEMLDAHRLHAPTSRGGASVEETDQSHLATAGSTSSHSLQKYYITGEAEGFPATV
Chain of Estrogen receptor beta (Homo sapiens) (Q92731 whole entry, looked up): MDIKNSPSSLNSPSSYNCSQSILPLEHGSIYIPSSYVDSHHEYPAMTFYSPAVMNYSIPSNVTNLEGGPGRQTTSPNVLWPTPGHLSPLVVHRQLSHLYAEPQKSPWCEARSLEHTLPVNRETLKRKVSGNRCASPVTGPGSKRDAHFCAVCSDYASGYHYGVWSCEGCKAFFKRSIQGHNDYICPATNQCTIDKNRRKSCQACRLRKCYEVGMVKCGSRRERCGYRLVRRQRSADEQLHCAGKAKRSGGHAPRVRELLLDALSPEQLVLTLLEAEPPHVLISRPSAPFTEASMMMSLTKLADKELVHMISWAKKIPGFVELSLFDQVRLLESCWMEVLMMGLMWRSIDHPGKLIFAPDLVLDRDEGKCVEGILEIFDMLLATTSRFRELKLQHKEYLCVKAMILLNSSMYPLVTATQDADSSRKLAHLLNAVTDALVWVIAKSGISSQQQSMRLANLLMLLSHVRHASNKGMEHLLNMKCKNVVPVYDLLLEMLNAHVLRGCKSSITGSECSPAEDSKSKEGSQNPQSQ
Chain of Thyrotropin receptor (Homo sapiens) (P16473 whole entry, looked up): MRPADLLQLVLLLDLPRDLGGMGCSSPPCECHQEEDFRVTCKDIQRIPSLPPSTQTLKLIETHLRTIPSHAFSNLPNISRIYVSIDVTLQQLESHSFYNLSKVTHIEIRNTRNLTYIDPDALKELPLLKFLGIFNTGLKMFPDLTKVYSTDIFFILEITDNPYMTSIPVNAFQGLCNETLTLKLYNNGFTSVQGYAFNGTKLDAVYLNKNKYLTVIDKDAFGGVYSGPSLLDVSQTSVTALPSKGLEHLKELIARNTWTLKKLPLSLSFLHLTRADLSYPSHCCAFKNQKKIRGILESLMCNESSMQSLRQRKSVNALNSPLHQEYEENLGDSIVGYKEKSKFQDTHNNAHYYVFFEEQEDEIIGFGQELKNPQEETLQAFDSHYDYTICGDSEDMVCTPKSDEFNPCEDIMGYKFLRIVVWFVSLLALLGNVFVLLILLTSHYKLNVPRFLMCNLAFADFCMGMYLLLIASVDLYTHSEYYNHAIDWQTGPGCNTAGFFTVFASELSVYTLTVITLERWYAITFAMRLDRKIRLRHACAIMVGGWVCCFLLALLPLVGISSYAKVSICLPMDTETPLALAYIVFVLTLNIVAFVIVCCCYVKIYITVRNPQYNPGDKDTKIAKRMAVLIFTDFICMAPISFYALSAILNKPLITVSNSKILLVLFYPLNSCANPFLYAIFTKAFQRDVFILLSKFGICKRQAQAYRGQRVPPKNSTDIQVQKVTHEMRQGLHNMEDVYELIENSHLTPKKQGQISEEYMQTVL

As to `O=C=NCCCCCCN=C=O`, the Potency entry in test [1], in test [3], in test [5], in [6], in test [7] and in test [8] was “inactive” in each case. Besides, the Potency result in test [9], in test [10], in [12], in test [13] and in [14] was “inactive” throughout. Besides, the compound was called inactive in test [2], in [4] and in test [11].
In the case of `CCCCCCCCC/C=C/CC1CC(=O)OC1=O` (stereo not drawn), the Potency result in test [1], in test [3], in [15], in test [5], in [7] and in test [9] was “inactive” in each case. In addition, the Potency result in test [13] and in test [14] was “inactive” throughout. Moreover, the compound was called inactive in test [2], in test [4] and in [11].
`C/C=C1/CC2C=CC1C2` (stereo not drawn): the Potency entry in test [1], in test [3], in [15], in test [5], in [7] and in test [8] was “inactive” each time. Also, the Potency entry in test [9], in test [10], in test [13], in [14] and in [16] was “inactive” each time. In addition, the result in test [2] and in test [4] was inactive.
With `CC(=O)CC(=O)Nc1ccccc1`, the Potency result in test [1], in test [3], in test [5], in test [6], in test [7] and in test [8] was “inactive” throughout. In addition, the Potency entry in [9], in [12], in test [13], in [14] and in [16] was “inactive” in each case. For the same compound, the outcome in [2], in [4] and in test [11] was inactive.
Take `CC(O)COCC(C)O` (stereo not drawn): the Potency entry in [1], in [3], in test [15], in [5], in test [7] and in test [8] was “inactive” in each case. Further, the Potency result in test [9], in [10], in test [12], in test [13] and in test [14] was “inactive” each time. The compound was called inactive in test [2], in [4] and in [11].
Take `CCCCCCCCCCCCc1ccccc1`: the Potency result in [1], in test [3], in test [15], in [5], in test [7] and in test [8] was “inactive” each time. In addition, the Potency result in test [9], in [13], in [14] and in test [16] was “inactive” throughout. Further, the compound was classed as inactive in test [2], in [4] and in test [11].
Regarding `O=C(O)c1ccc2c(c1)C(=O)OC2=O`, the Potency entry in test [1], in [3], in [5], in [6], in [7] and in test [8] was “inactive” throughout. Also, the Potency result in [17], in test [9], in test [10], in test [12], in [13] and in [14] was “inactive” each time. Moreover, the call in test [2], in [4] and in test [11] was inactive.
With `Cc1occc(=O)c1O`, the Potency result in test [1], in test [3], in [15], in [5], in test [7] and in [8] was “inactive” each time. For the same compound, the Potency result in test [9], in test [13], in [14] and in [16] was “inactive” each time. Besides, the result in test [2], in test [4] and in [11] was inactive.
In the case of `Nc1cc([N+](=O)[O-])ccc1O`, the Potency entry in [1], in test [15], in [5], in [8], in test [17] and in [9] was “inactive” each time. Further, the Potency entry in [14] and in test [16] was “inactive” throughout. Further, the result in [2], in [4] and in [11] was inactive. In addition, the Potency in test [3] is 48.6 µM (active); in test [7], 48.6 µM (active) and 54.2 µM (active); in test [13] it was 43.3 µM (active) and 27.2 µM (active).
Turning to `c1ccc2c(c1)ccc1ccccc12`, the Potency entry in test [1], in test [3], in test [15], in test [5], in [7] and in test [8] was “inactive” throughout. In addition, the Potency result in test [17], in test [9], in [10], in test [13], in test [14] and in [16] was “inactive” throughout. The outcome in test [2], in [4] and in test [11] was inactive.
With `O=C(O)CC(C(=O)O)C(CC(=O)O)C(=O)O` (stereo not drawn), the Potency result in [1], in [3], in test [15], in [5], in test [7] and in test [8] was “inactive” each time. Besides, the Potency entry in test [9], in test [10], in [12], in test [13], in test [14] and in test [16] was “inactive” throughout. The compound was called inactive in [2], in [4] and in test [11].
For the compound `FC(F)(F)c1ccc(Cl)c(Cl)c1`, the Potency result in [1], in test [3], in [5], in test [6], in [18] and in test [7] was “inactive” throughout. Also, the Potency entry in [8], in [17], in test [9], in test [10], in test [12] and in test [13] was “inactive” throughout. Moreover, the Potency result in test [14] was “inactive”. Moreover, the result in [2], in test [4] and in test [11] was inactive.
Take `CSCCC=O`: the Potency entry in test [1], in test [3], in test [5], in [6], in test [7] and in [8] was “inactive” throughout. The Potency entry in test [9], in test [13] and in test [14] was “inactive” in each case. The compound was called inactive in [2] and in [4].
